Screening results from PubChem BioAssay.
HT1080 IDH1KD tx – kills HT-1080 cells with IDH1 knockdown. Potency, µM (highest dose often 46.1 µM), for inactives: at the highest dose activity, negative = toxicity, most hits filed as cytotoxic. HT-1080 IDH1 knockdown viability, ATP luminescence, 48 h. hit rate 2% among 360,000;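 also: potency is read from the fitted curve at half-maximal effect; 0% = DMSO wells and -100% = cell-free medium wells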
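Viability of IDH1-knockdown HT-1080 fibrosarcoma cells was assessed by CellTiter-Glo after 48 h at 37 °C with titrated compound; concentration-effect curves were classified by fit quality and response size.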
IL-1B inflam inh – inflammasome signaling inhibition, IL-1 beta readout; THP-1 LPS/ATP IL-1B secretion, AlphaLISA, 16 h; stronger effect = lower value; activity change, % at 57.5 µM; hit rate 4.7% among 360,000; in the data active = activity change below about -50%; inconclusive = mostly about -30% to -49%
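THP-1 cells pretreated 1 hr with compounds (up to 57.5 uM final), then stimulated with LPS (250 ng/mL final) plus ATP (1.25 mM final); secreted IL-1B measured by AlphaLISA after 16 hr, decreased signal indicating inhibition.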
ALOX12 inh – blocks human arachidonate 12S-lipoxygenase; hit rate 1.1% among 580,000; P18054; purified 12hLO, xylenol orange hydroperoxide absorbance; Potency, µM (highest dose often 108 µM), for inactives: at the top dose activity change, negative = inhibition, most hits filed as inhibitors; also: potency is read from the fitted curve at half-maximal effect
Target sequence (P18054 whole entry, looked up): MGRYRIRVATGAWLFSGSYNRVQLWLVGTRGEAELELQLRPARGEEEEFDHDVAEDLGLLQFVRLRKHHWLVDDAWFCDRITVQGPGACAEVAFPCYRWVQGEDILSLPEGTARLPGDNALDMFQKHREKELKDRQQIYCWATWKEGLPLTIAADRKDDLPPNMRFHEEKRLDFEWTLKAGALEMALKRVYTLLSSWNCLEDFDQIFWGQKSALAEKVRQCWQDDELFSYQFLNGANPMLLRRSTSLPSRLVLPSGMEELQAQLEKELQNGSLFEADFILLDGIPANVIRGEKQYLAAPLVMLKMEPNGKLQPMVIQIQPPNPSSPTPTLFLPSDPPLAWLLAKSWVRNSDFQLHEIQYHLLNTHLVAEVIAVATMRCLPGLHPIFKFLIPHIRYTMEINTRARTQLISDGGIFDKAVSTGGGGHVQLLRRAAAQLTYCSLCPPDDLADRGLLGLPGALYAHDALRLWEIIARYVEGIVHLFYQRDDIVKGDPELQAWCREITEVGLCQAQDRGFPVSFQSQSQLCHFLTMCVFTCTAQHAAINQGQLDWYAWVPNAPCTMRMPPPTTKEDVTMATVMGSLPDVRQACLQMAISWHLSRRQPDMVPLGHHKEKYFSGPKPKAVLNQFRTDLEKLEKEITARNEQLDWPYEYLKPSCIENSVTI
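Purified human 12hLO at 150 nM in 25 mM Hepes, 0.01% Triton X-100, pH 7.0, preincubated 15 min at room temperature with compound. Reaction started with 40 uM arachidonic acid, 30 min at room temperature. Hydroperoxide measured by Fe-xylenol orange, 573/405 nm absorbance ratio.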
HT1080NT lethal – kills 2HG-producing HT-1080-NT fibrosarcoma cells; hit rate 1.6% among 360,000; Potency, µM (titrated, usually from 46.1 µM), for inactives: top-dose activity, negative = less viability, hits mostly cytotoxic; HT-1080-NT fibrosarcoma viability, CellTiter-Glo ATP luminescence, 48 h;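 also: NT is the 2HG producing partner of a matched IDH1 knockdown line; potency is read from the fitted curve at half-maximal effect; 0% = DMSO-treated cells and -100% = media-only wells without cells; nearly all actives have a fitted effect of over 55% in size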
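Luminescent CellTiter-Glo readout after 48 hours of compound exposure at 37 degrees C defined viability of HT-1080-NT cells. Activity was normalized to DMSO wells and cell-free media wells; concentration-response curves were fitted and assigned curve classes.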
DT40 TDP1 CPT – DT40-hTDP1 cell growth loss with CPT | chicken DT40 Tdp1-/-;hTDP1 cells + 20 nM CPT, ATP luminescence, 48 h | Potency, µM (titrated, usually from 46.2 µM), without a hit: top-dose activity change, negative = growth inhibition, most hits filed as inhibitors | hit rate 12% among 420,000; also: potency is read from the fitted curve at half-maximal effect; nearly all actives have a fitted effect of over 55% in size
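Cell growth measured by CellTiter-Glo luminescence after a minimum 48 h, 37 C compound exposure with 20 nM CPT in Tdp1-knockout DT40 cells stably expressing hTDP1, seeded 400/well; qHTS titration format.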
DT40 TDP1 no CPT – qHTS for Inhibitors of human tyrosyl-DNA phosphodiesterase 1 (TDP1): qHTS in cells in absence of CPT. DT40 Tdp1-/- hTDP1 cells, no CPT, ATP luminescence, 48 h. Potency, µM (highest dose often 46.2 µM), for the others: top-dose activity change, negative = growth inhibition, actives largely listed as inhibitors. hit rate 15% among 420,000. AID 686978, 2013; also: potency is read from the fitted curve at half-maximal effect; nearly all actives have a fitted effect of over 55% in size
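Growth of hTDP1-complemented DT40 Tdp1-knockout cells is measured by ATP luminescence after at least 48 hr compound exposure at 37 °C, with DMSO substituting for the 20 nM CPT used in the parallel screen.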
* = called active by the depositor. Many of the other results were omitted from the sample, so hits are more common in it than they were. Unless noted, calls follow the shape of the dose curve; as a rule, active = well fitted curve in the direction sought with a large enough effect; inconclusive = small, poorly fitted or top-dose-only effect, or another doubt; inactive = no such curve, though single readings can be large; an effect the other way counts as inactive or inconclusive. Unless noted, % is scaled to controls: 0 for no effect and ±100 for the full control effect.

For COc1ccc(C[C@@H]2NC(=O)[C@@H]3C[C@@H](NC(=O)Nc4cccc(SC)c4)CCN3C2=O)cc1 the results were ALOX12 inh 14%.
For CC1=C(C(=O)OC2CCCCCCC2)C(c2cc3c(cc2Br)OCO3)CC(=O)N1 (configuration not stated) the results were HT1080 IDH1KD tx inconclusive, IL-1B inflam inh -59*, ALOX12 inh -22%, HT1080NT lethal inconclusive, DT40 TDP1 CPT inconclusive and DT40 TDP1 no CPT inconclusive.
Screening COc1ccccc1NC(=O)c1nn(-c2ccc(C)cc2)ccc1=O returned ALOX12 inh -17%.
Screening C[C@H](CO)N1C[C@H](C)[C@@H](CN(C)S(=O)(=O)c2ccccc2)Oc2c(NC(=O)C3CCCCC3)cccc2C1=O returned HT1080 IDH1KD tx -7%, IL-1B inflam inh 13, ALOX12 inh -3%, HT1080NT lethal -3%, DT40 TDP1 CPT inconclusive and DT40 TDP1 no CPT 23µM*.
COC(=O)c1ccc2nc(-c3ccc(C)cc3)c(Cc3ccccc3OC)n2c1 was read as HT1080 IDH1KD tx 16%, IL-1B inflam inh 48, ALOX12 inh inconclusive, HT1080NT lethal -1%, DT40 TDP1 CPT inconclusive and DT40 TDP1 no CPT inconclusive.
`Cn1c(=O)c2c(nc(Br)n2Cc2cccc(Cl)c2)n(C)c1=O` gave ALOX12 inh 11%.
Screening CS(=O)(=O)c1cccc(C(=O)N2CCCN(C(=O)c3ccccc3)CC2)c1 returned ALOX12 inh 9%.
Screening O=C(Nc1c(C(=O)N2CCN(c3ccccc3F)CC2)oc2ccccc12)c1ccc(Br)o1 returned ALOX12 inh -15%, DT40 TDP1 CPT 18µM* and DT40 TDP1 no CPT inconclusive.
For CCOc1cc(CNCCSc2nnnn2-c2ccccc2)cc(Cl)c1OC the results were ALOX12 inh 5%, DT40 TDP1 CPT inconclusive and DT40 TDP1 no CPT 21µM*.
CC(C)NC(=O)Nc1ccc2c(c1)C(=O)N([C@H](C)CO)C[C@H](C)[C@@H](CN(C)S(=O)(=O)c1ccccc1)O2 was read as HT1080 IDH1KD tx 4%, IL-1B inflam inh 11, ALOX12 inh -4%, HT1080NT lethal 3%, DT40 TDP1 CPT -9% and DT40 TDP1 no CPT -5%.
For COc1ccc(-c2cc(C(C)=O)c(C)n2CCC(=O)NCc2ccc(C)cc2)cc1 the results were ALOX12 inh -34%, DT40 TDP1 CPT inconclusive and DT40 TDP1 no CPT inconclusive.
C[C@@H]1CN([C@@H](C)CO)C(=O)c2cccc(NS(=O)(=O)c3cccs3)c2O[C@H]1CN(C)Cc1ccc(C(F)(F)F)cc1 was read as HT1080 IDH1KD tx -7%, IL-1B inflam inh -12, ALOX12 inh 1%, HT1080NT lethal -1%, DT40 TDP1 CPT 16µM* and DT40 TDP1 no CPT inconclusive.
For COc1ccccc1NC(=O)C1=C(C)Nc2nc(SCc3ccccc3C)nn2C1CC(C)C (configuration not stated) the results were ALOX12 inh -17%, DT40 TDP1 CPT -73% and DT40 TDP1 no CPT 21µM*.
For N#CCc1ccc(NS(=O)(=O)c2ccc(C3CCCCC3)cc2)cc1 the results were HT1080 IDH1KD tx inconclusive, IL-1B inflam inh 12, ALOX12 inh -17%, HT1080NT lethal inconclusive, DT40 TDP1 CPT 23µM* and DT40 TDP1 no CPT 15µM*.
CCOc1cc(CNCc2ccccc2)ccc1OCC(=O)NC1CCCCC1 was read as HT1080 IDH1KD tx 1%, IL-1B inflam inh -6, ALOX12 inh 8%, HT1080NT lethal -14%, DT40 TDP1 CPT 18µM* and DT40 TDP1 no CPT 16µM*.
Screening S=C(NCCSc1ccc(Cl)cc1)Nc1cccc(Cl)c1 returned ALOX12 inh 35µM*.
`Cc1nc2c(OCCC3CCCCC3)cccn2c1N(C)C(=O)CCC1CCCC1` gave HT1080 IDH1KD tx inconclusive, IL-1B inflam inh -53*, ALOX12 inh inconclusive, HT1080NT lethal inconclusive, DT40 TDP1 CPT inconclusive and DT40 TDP1 no CPT 16µM*.
Screening CCOc1cc(/C=N/n2cnnc2)ccc1OCC(=O)Nc1ccccc1OC returned HT1080 IDH1KD tx 12%, IL-1B inflam inh -4, ALOX12 inh -15%, HT1080NT lethal 17%, DT40 TDP1 CPT -8% and DT40 TDP1 no CPT 8.2µM*.
CCn1cc(C(=O)Nc2ccc(OC)c(S(=O)(=O)N3CCCCC3)c2)c(=O)c2ccc(C)nc21 was read as HT1080 IDH1KD tx -7%, IL-1B inflam inh -7, ALOX12 inh inconclusive, HT1080NT lethal -3%, DT40 TDP1 CPT inconclusive and DT40 TDP1 no CPT 23µM*.
CCOc1ccc(-c2nnc3ccc(SCC(=O)Nc4nc5ccccc5s4)nn23)cc1 was read as HT1080 IDH1KD tx -5%, IL-1B inflam inh 15, ALOX12 inh -25%, HT1080NT lethal -2%, DT40 TDP1 CPT inconclusive and DT40 TDP1 no CPT 18µM*.
`Cc1ccc(-n2ncc3c(Nc4cccc(C)c4)ncnc32)cc1` gave ALOX12 inh -21%.
Screening CCCn1c(O)c(N=NC(=O)CNC(=O)c2cccnc2)c2ccccc21 returned HT1080 IDH1KD tx -5%, IL-1B inflam inh -4, ALOX12 inh -29%, HT1080NT lethal -5%, DT40 TDP1 CPT -21% and DT40 TDP1 no CPT -11%.
For COCC(=O)N[C@@H]1CN(C(=O)c2ccoc2)CC[C@@H]1c1nc(C)no1 the results were ALOX12 inh 81%.
Cc1nc2cc(NC(=O)CC(C)(C(=O)O)C(C)C)ccc2o1 (configuration not stated) was read as ALOX12 inh 5%.
Cc1ccc2[nH]c(=O)c(CN(Cc3cccnc3)C(=O)c3ccncc3)cc2c1 was read as HT1080 IDH1KD tx inconclusive, IL-1B inflam inh 10, ALOX12 inh -7%, HT1080NT lethal inconclusive, DT40 TDP1 CPT inconclusive and DT40 TDP1 no CPT 21µM*.
Cc1c(C)c2ccc(OCC(=O)NCc3ccc(S(N)(=O)=O)cc3)cc2oc1=O was read as ALOX12 inh 6%.
`C[C@]12c3[nH]c4cc(-c5ccco5)ccc4c3CCN1C(=O)[C@@H](CC(=O)NCc1cccc(C(F)(F)F)c1)C[C@@H]2C(=O)N1CCCCC1` gave HT1080 IDH1KD tx inconclusive, IL-1B inflam inh -60*, ALOX12 inh -21%, HT1080NT lethal inconclusive, DT40 TDP1 CPT inconclusive and DT40 TDP1 no CPT 26µM*.
